Measured values from PubChem BioAssay AID1159606 (Sanford-Burnham Center for Chemical Genomics, 2016).
The campaign covered roughly 360,000 compounds. About 7,300 (2%) were called active. Cut-off read from the data, not from the text of the source: active = inhibition above about 50%; inactive = the rest. This excerpt belongs to a sample that is enriched for actives.

test: inhibitors of TWEAK-Fn14 signaling, primary screen, luciferase reporter cells, uHTS (AID 1159606); details: TWEAK-stimulated Fn14 reporter cells, luciferase luminescence, 8 h; at 10 µM; stronger effect = higher value

Structure (SMILES) | inhibition
CC12CCC(O)CC1CCC1C2CCC2(C)C(C(=O)CC(O)C(F)(F)F)CCC12 (stereo not given) | -91.4% (inactive)
CCCn1c(C(=O)c2ccccc2OC)nc2ccccc21 | -3.91% (inactive)
CSc1nc2ccc(C)cc2c(=O)n1-c1cccnc1 | 0.75% (inactive)
CCN1CC2C3CCC(C)(O3)C2C1 (stereo not given) | 2.33% (inactive)
CCN(N=Nc1nonc1OC)c1nonc1OC | -11.1% (inactive)
NC(=O)Nc1cccc(C(F)(F)F)c1 | -2.53% (inactive)
O=C(NCC1=C(c2ccc3ccccc3c2)C[C@@H]2CC[C@H]1N2Cc1ccco1)c1cccs1 | -11.2% (inactive)
O=C(NC1CCCCC1)N1Cc2cc(N3CCCCC3)ccc2-n2nncc2C1 | -46.7% (inactive)
CC[N+]1(C)CCCC(OC(=O)C(O)(c2ccccc2)c2ccccc2)C1 (stereo not given) | -7.55% (inactive)
CN(C)CC1Oc2ccccc2OC1(O)c1ccccc1 (stereo not given) | 79.6% (active)
OC1/C(=C/c2ccc(C(F)(F)F)cc2)N2CCC1CC2 (stereo not given) | -3% (inactive)
CCOC(=O)[C@]12Cc3cc(OC)ccc3[C@H]1N(C(C)C)C(=O)c1ccccc12 | 25.1% (inactive)
Cc1ccc(N(C)C(=O)Oc2cccc3ccc(C)nc23)cc1 | -2.35% (inactive)
CC(=CCOc1ccc2ccc(=O)oc2c1)C1=CC(=O)C(C)(C)O1 | 70.4% (active)
CCN(CC)C(=O)Oc1ccc(NC(=O)N2CCOCC2)cc1 | 12.2% (inactive)
C[C@]12CC[C@H](O)CC1=C([N+](=O)[O-])CC1C2CC[C@@]2(C)C1CC[C@@H]2O (stereo not given in full) | 1.49% (inactive)
COC(=O)C1=C(c2ccc(OCc3ccccc3)cc2)C[C@@H]2CC[C@H]1N2C(=O)NCc1cccc(F)c1 | 37.4% (inactive)
CN(C)C(=O)NC(O)C(Cl)(Cl)Cl (stereo not given) | 5.54% (inactive)
CCOC(=O)C1=C(C)OC(N)=C(C(=O)OC)C12C(=O)Nc1ccc(Br)cc12 (stereo not given) | -9.87% (inactive)
CN1CCN(/N=C/c2c[nH]c3ccccc23)CC1 | 4.46% (inactive)
C[C@]12CC[C@H](O)C[C@H]1CC[C@@H]1C2CC[C@]2(C)[C@@H](C3=CC(=O)OC3)[C@@H](O)C[C@]12O (stereo not given in full) | 56.4% (active)
COC(=O)C1=C(c2ccc3ccccc3c2)C[C@@H]2CC[C@H]1N2C(=O)NCCO | 6.86% (inactive)
COCc1cc(OC(=O)N(C)C)nc(-c2ccc(C)c(Cl)c2)n1 | 6.49% (inactive)
Cc1ccc(P(=S)(c2ccc(C)o2)N2CCOCC2)o1 | 73.2% (active)
COc1ccccc1N1CCN(C(CNC(=O)Oc2ccccc2)c2cccnc2)CC1 (stereo not given) | 3.6% (inactive)

Structure (SMILES) | inhibition
O=C1NC(=O)C(CCOc2ccccc2)(CCc2ccccc2)C(=O)N1 | -21.8% (inactive)
CN(C)C(=O)Oc1cc(=O)n2c3c(cccc13)CCC2 | 30.3% (inactive)
CCNc1nc2[nH]c(=O)c3c(c2s1)OC(N)=C(C#N)C3c1cccs1 (stereo not given) | 19.6% (inactive)
O=C1NC(=O)N(CCc2ccc(F)cc2)C(=O)/C1=C/C=C/c1ccccc1 | 79.4% (active)
CN1CCN(Cc2ccccc2C(F)(F)F)CC1 | 0.88% (inactive)
CCOC(=O)[C@]12Cc3ccccc3[C@H]1N(C1CCCCC1)C(=O)c1cc(OC)ccc12 | 42.5% (inactive)
CC(C)c1ccc(O)c(CN2CCN(c3ccccc3)CC2)c1 | 4.05% (inactive)
CCN1CCN(c2nc3c(c(=O)[nH]2)CCC3)CC1 | 14.3% (inactive)
COc1ccc2[nH]c3c(c2c1)CCN[C@H]3C | 75.7% (active)
CCC(C)(O)C(=O)OC1C(=O)OC2CC3C(C)=CC(=O)C(O)C3(C)C3C4(O)OCC23C1C(C)C4O (stereo not given) | 99.5% (active)
Cc1ncoc1C(=O)NCC1=C(c2cccc3ccccc23)C[C@@H]2CC[C@H]1N2Cc1ccco1 | -0.7% (inactive)
COc1ccc2c(c1)NP(=S)(c1ccccc1)N2 (stereo not given) | -0.5% (inactive)
CC(=O)OC1C2(CC3N4C(=O)C5(CO)SSC4(CC31O)C(=O)N5C)OC(C)C(C)(C)C2=O (stereo not given) | 107% (active)
CCOP(=O)(OCC)C(O)c1ccc(OC)cc1OC (stereo not given) | 3.38% (inactive)
CC(=NCc1ccc2c(c1)OCO2)c1c(O)[nH]c(=O)[nH]c1=O | -1.24% (inactive)
CNC(=O)O/N=C(\N)Cc1csc2ccccc12 | 16.5% (inactive)
N#CC1=C(N)Oc2c(c(=O)oc3ccccc23)C1c1ccccc1OC(=O)c1cccs1 (stereo not given) | 51.3% (active)
CCOc1ccc(C2SCC(=O)Nc3c2c(C)nn3C2CCOC(C)(C)C2)cc1 (stereo not given) | 7.72% (inactive)
CC(=O)c1ccc(OC(NC(=O)Cc2ccccc2)C(Cl)(Cl)Cl)cc1 (stereo not given) | -4.23% (inactive)
CN(C)c1ccc(/C=C2\CC3C4CC=C5CC(O)CCC5(C)C4CCC3(C)C2=O)cc1 (stereo not given) | -57.2% (inactive)
CCCCCCCCCCCCn1ccc(=N)cc1 | 74% (active)
Fc1cccc(F)c1CN1CCN(Cc2c(F)cccc2F)CC1 | 92.7% (active)
COc1ccccc1OC(=O)c1ccc(C)c(S(=O)(=O)N2CCOCC2)c1 | 5.54% (inactive)
COc1ccc(C2C=C(C)Oc3c2c(=O)oc2ccccc32)cc1OC (stereo not given) | 1.69% (inactive)
Nc1ccc(Cc2ccc(N)c(Cl)c2)cc1Cl | 7.24% (inactive)

Structure (SMILES) | inhibition
Cc1cccc(-n2c(C)nc3cc(C(=O)N4CCC5(CC4)OCCO5)ccc32)c1 | -8.93% (inactive)
O=Cc1cn(Cc2ccc(F)cc2Cl)c2ccccc12 | 56.5% (active)
COc1ccccc1C1=NCc2nnc(CSC)n2-c2ccc(Cl)cc21 | 12.6% (inactive)
Cc1cccc(NC(=O)N2CC3CC(C2)c2cccc(=O)n2C3)c1 (stereo not given) | 3.66% (inactive)
C[C@]12CCC3C(CC[C@H]4[C@H](O)[C@H](O)CC[C@]34C)C1CC[C@@H]2O (stereo not given in full) | -13.2% (inactive)
c1cc2c(cc1[C@H]1OC[C@H]3[C@@H]1CO[C@@H]3c1ccc3c(c1)OCO3)OCO2 | -20.1% (inactive)
COC(=O)C1=C(c2ccc(F)cc2F)C[C@@H]2CC[C@H]1N2C(=O)NC1CC1 | 10.7% (inactive)
COC(=O)CN(CCCl)P1(=O)OCCCN1CCCl (stereo not given) | -6.99% (inactive)
CCC/C(=N\O)c1c[nH]c2ccccc12 | -11.5% (inactive)
O=C1NC(=O)C(C/C=C/c2ccccc2)C(=O)N1 | 0.48% (inactive)
C[C@H]1CN([C@@H](C)CO)C(=O)CCCn2nncc2CO[C@H]1CN(C)C(=O)Oc1cccc2ccccc12 | 9.18% (inactive)
Cc1cc(C(=O)OCC(=O)Nc2c(F)cccc2F)c(C)n1C1CC1 | 4.53% (inactive)
C[C@]12CCC3C(CC[C@H]4[C@H](O)[C@H](O)CC[C@]34C)C1CCC2=O (stereo not given in full) | 96.5% (active)
Cc1cc(N2C(=O)C3CCCN3C2c2ccc(Cl)c(Cl)c2)no1 (stereo not given) | -3.31% (inactive)
COc1cccc(-c2nc3ccc(N4CCN(C)CC4)cc3[nH]2)c1 | -27.5% (inactive)
COC1C(O)C(C)OC(OC2CCC3(C=O)C(CCC4C3CCC3(C)C(C5=CC(=O)OC5)CCC43O)C2)C1O (stereo not given) | 80.6% (active)
CCC(=O)OC(Cc1ccccc1)(c1ccccc1)C(C)CN(C)C (stereo not given) | 3.52% (inactive)
C/C(=N/O)c1ccc2ccc3ccccc3c2c1 | 2.22% (inactive)
O=c1[nH]c(=O)n(-c2ccc(F)cc2)c(O)c1C=NCCN1CCCCC1 | 6.59% (inactive)
Cc1cc2ccccn2c1C(C[N+](=O)[O-])c1c(F)cccc1Cl (stereo not given) | 102% (active)
O=c1[nH]c2ccccc2n1C1CCN(C(c2ccnc3ccccc23)c2nnnn2Cc2ccccc2)CC1 (stereo not given) | 27.5% (inactive)
CC1C(=O)OC2CCN3CC=C(COC(=O)C(C)(O)C1(C)O)C23 (stereo not given) | -18.7% (inactive)
Cc1cccc(-n2c(O)c(C=NC34CN5CN(CN(C5)C3)C4)c(=O)[nH]c2=O)c1 | -1.26% (inactive)
COC1=CC=C2[C@H]3Cc4ccc(OC)c5c4[C@@]2(CCN3C)C1O5 (stereo not given in full) | -16% (inactive)
Cc1ccc2c(c1)=C/C(=C\c1c(O)[nH]c(=O)[nH]c1=O)C(=O)N=2 | -3.63% (inactive)
